# Laboratory results reported in PubChem BioAssay (NCATS).
# Records with an inconclusive call do not appear. A call without a number means that no potency is given here. Calls of active or inactive are those of the source. Unless noted, calls come from the whole dose curve; as a rule, active = well fitted curve in the direction sought with a large enough effect; inconclusive = small, poorly fitted or top-dose-only effect, or another doubt; inactive = no such curve, though single readings can be large; an effect the other way counts as inactive or inconclusive.
# Columns and labels:
# [1] = P-glycoprotein substrates identified in KB-8-5-11 adenocarcinoma cell line, qHTS therapeutic library screen (AID 1346987); note: nearly all actives have a fitted effect of over 65% in size; note: potency is the fitted concentration of half-maximal effect
# In short: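 Compounds are pinned in dose-response onto KB-8-5-11 cells (500 cells/well, colchicine-free medium) and left 72 h at 37 degree C. CellTiter-Glo luminescence then yields AC50 values.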
# Furin (Homo sapiens) = Furin (Homo sapiens) (UniProt P09958); test: Furin counterscreen qHTS for Zika virus inhibitors (AID 1347149); note: nearly all actives have a fitted effect of over 70% in size; note: potency is the fitted concentration of half-maximal effect
# Furin (Homo sapiens), sequence (P09958 whole entry, looked up): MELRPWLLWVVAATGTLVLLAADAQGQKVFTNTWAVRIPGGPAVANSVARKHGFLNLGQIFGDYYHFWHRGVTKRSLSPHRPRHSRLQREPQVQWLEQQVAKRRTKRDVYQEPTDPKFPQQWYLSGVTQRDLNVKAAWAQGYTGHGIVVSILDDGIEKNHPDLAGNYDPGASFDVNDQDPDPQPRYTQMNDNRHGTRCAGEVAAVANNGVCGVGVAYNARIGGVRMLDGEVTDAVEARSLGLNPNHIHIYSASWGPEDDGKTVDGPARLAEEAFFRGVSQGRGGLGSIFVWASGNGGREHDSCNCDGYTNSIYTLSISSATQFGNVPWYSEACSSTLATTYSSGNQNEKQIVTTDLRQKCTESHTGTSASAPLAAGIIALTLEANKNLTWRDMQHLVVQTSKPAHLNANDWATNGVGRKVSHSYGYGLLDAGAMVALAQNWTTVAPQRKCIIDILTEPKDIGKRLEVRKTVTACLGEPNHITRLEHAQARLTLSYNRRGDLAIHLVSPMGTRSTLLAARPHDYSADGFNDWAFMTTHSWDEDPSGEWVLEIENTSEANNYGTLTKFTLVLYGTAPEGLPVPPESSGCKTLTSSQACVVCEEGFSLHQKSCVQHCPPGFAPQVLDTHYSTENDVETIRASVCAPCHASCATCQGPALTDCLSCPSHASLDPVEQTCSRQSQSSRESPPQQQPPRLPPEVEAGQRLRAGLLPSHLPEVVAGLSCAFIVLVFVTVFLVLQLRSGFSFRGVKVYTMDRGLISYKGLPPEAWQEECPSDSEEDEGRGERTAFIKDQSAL
# In short: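 Counterscreen measures cleavage of 2 microM BOC-RVRR-AMC, below its ~15 microM Km, by 5 nM full-length human furin at pH 7.0 after a 15-min compound preincubation. Inhibition derives from the 15-min fluorescence increase at 37C.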
# [2] = tested on: Zika virus NS2B-NS3 protease (linked construct); test: Confirmatory screen NINDS AMC qHTS for Zika virus inhibitors (AID 1347152); note: potency is the fitted concentration of half-maximal effect; nearly all actives have a fitted effect of over 70% in size
# In short: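 Enzyme (1 nM, linked construct) was preincubated with compound for 15 minutes at room temperature in 10 mM Tris-HCl pH 8.0 with 0.01% Tween 20. Bz-Nle-Lys-Arg-Arg-AMC was then added to 10 microM, and AMC fluorescence was recorded immediately and after 15 minutes.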
# [3] = tested on: Zika virus NS2B-NS3 protease (unlinked complex); test: Confirmatory screen GU AMC qHTS for Zika virus inhibitors (AID 1347153); conditions: Recombinant NS2B-NS3 protease, AMC substrate fluorescence; note: potency is the fitted concentration of half-maximal effect; nearly all actives have a fitted effect of over 70% in size
# In short: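 Unlinked enzyme 25 nM, Tris pH 8.0/0.01% Tween 20; cpd 15 min RT, dark; + AMC substrate 10 µM (Km 18.3 µM); 340/450 nm read at t0 and 15 min; % inhibition → 4-param fit.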
# [4] = molecular target: Atrial natriuretic peptide receptor 1 (Homo sapiens) (UniProt P16066); test: Natriuretic polypeptide receptor (hNpr1) antagonism - Pilot screen (AID 1347049; calls by dose curve;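 note: HEK293 cells with hNpr1 and GloSensor cGMP luciferase stimulated by 0.1 nM hNppA; agonist-evoked cGMP luminescence read 20 min after hNppA addition; series mostly up to about 58 µM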)
# Atrial natriuretic peptide receptor 1 (Homo sapiens), sequence (P16066 whole entry, looked up): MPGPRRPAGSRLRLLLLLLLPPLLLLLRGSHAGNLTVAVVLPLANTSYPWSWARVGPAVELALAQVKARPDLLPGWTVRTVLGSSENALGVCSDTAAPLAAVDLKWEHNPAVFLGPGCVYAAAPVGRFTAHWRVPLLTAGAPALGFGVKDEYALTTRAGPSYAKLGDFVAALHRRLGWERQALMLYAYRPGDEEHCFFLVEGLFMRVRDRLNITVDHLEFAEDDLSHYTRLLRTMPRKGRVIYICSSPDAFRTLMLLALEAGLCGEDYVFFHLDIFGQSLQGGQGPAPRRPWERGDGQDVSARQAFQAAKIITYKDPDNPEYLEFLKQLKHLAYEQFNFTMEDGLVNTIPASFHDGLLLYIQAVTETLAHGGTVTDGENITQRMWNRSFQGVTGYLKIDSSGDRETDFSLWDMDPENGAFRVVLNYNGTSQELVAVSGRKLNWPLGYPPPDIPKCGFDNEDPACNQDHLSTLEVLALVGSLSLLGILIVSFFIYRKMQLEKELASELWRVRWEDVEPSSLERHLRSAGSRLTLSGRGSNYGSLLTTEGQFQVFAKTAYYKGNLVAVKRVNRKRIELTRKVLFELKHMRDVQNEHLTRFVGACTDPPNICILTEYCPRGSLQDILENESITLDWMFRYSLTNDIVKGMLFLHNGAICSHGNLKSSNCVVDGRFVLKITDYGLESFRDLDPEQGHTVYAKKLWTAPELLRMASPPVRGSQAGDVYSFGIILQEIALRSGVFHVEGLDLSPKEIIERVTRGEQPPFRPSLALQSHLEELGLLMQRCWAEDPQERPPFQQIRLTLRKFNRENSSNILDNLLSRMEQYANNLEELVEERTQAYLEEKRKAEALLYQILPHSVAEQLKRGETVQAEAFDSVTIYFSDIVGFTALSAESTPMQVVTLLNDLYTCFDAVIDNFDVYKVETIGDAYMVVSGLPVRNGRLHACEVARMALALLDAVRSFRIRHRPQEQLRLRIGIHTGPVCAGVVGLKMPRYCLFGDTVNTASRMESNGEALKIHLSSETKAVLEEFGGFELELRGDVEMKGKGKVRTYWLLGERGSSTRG
# In short: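 Cells expressing receptor plus cGMP biosensor are seeded and incubated overnight at 37C, then loaded with GloSensor reagent (2% final) at room temperature for 2 h. Library compounds go on for 30 min. A pre-read precedes agonist (hNppA, 0.1 nM final) and a 20-min readout.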
# [5] = molecular target: Atrial natriuretic peptide receptor 2 (Homo sapiens) (UniProt P20594); test: Natriuretic polypeptide receptor (hNpr2) antagonism - Pilot subtype selectivity assay (AID 1347050; calls by dose curve)
# Atrial natriuretic peptide receptor 2 (Homo sapiens), sequence (P20594 whole entry, looked up): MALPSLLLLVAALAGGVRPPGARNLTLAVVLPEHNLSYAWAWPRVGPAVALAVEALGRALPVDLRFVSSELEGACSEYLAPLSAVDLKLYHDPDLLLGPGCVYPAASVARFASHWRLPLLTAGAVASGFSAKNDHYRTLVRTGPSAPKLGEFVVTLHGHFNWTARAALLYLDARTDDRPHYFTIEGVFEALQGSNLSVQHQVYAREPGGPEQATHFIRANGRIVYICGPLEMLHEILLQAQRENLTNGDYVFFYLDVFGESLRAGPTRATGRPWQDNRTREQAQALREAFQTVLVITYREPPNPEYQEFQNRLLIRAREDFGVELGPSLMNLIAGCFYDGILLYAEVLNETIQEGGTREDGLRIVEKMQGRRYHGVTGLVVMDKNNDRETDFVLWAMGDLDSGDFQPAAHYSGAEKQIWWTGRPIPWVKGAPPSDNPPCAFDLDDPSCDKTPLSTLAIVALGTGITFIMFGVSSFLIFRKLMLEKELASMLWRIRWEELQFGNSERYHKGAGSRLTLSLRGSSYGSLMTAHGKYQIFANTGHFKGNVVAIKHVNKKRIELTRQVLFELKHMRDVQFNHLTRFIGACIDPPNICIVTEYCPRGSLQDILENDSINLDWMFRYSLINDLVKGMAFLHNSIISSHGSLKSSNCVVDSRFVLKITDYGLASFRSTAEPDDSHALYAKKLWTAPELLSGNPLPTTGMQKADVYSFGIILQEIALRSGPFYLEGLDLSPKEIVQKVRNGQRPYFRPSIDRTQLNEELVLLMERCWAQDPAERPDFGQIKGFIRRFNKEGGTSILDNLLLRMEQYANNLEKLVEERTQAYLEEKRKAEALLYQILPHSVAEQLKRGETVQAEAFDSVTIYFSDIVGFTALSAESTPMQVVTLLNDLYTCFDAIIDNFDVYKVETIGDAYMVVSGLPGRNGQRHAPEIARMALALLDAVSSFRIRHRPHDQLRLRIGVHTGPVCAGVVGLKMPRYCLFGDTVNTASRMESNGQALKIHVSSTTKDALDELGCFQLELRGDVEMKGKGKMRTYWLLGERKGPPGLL
# In short: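 Read-out: GloSensor luminescence (CCD imager), baseline vs post-stimulation. HEK293 cells expressing hNpr2; compounds pre-incubated 30-50 min at ambient temperature; hNppC 1 nM final, 20 min.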
# [6] = molecular target: Parathyroid hormone/parathyroid hormone-related peptide receptor (Homo sapiens) (UniProt Q03431); test: qHTS for PTHR1 Agonists: Optimization Screen against the NCGC LOPAC library (AID 1347079);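 note: GloSensor cAMP luminescence in HEK-293 GP2 cells expressing human PTHR1 with IBMX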
# Parathyroid hormone/parathyroid hormone-related peptide receptor (Homo sapiens), sequence (Q03431 whole entry, looked up): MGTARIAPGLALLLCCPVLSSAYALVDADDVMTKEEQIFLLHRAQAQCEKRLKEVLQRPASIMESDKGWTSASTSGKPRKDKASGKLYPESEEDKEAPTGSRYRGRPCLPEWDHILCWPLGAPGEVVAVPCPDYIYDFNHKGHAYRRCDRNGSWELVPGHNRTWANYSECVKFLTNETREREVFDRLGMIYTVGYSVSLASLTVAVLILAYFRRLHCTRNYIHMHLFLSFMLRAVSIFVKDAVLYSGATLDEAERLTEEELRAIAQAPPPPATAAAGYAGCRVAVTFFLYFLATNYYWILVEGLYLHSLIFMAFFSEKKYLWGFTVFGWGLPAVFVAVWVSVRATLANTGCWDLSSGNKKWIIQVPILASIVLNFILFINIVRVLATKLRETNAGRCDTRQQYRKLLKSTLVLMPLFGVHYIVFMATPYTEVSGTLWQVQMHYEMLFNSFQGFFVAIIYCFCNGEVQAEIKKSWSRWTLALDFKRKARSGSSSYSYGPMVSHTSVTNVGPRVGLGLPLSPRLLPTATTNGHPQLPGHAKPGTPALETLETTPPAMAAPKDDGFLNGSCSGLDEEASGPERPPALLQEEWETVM
# In short: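 HEK-293 GP2 cells, PTHR1 + GloSensor cAMP; 3000 cells/well, o/n. Luciferin + IBMX 0.5mM each (stock), 1 hr 37C. Cpd titration, 1 hr 37C. Lum after 15 min RT. Ctrl M-PTH(1-15) top 10uM.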
# [7] = molecular target: N-terminal Xaa-Pro-Lys N-methyltransferase 1 (Homo sapiens) (UniProt Q9BV86); test: qHTS Assay for Inhibitors of N-terminal methyltransferase 1 (NTMT1): LOPAC validation of the NTMT1 SAHH-coupled ThioGlo3 Assay (AID 1347143);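 note: SAH from peptide methylation measured as thiol fluorescence via SAHH coupling and ThioGlo3; nearly all actives have a fitted effect of over 70% in size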
# N-terminal Xaa-Pro-Lys N-methyltransferase 1 (Homo sapiens), sequence (Q9BV86 whole entry, looked up): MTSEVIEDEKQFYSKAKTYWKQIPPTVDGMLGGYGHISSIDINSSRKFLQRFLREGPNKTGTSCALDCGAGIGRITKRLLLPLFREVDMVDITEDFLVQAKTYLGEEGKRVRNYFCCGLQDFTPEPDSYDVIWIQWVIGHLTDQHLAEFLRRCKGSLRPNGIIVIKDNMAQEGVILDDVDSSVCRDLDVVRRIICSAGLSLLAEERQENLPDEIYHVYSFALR
# In short: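 In this qHTS pilot against the LOPAC set, 125nM NTMT1 met compounds tested at multiple concentrations, and fluorescence was normalized to background.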
compound,measurement,setting,value
CC(=O)NCc1cccc(OC[C@@H](O)CNCCc2ccc(NS(=O)(=O)c3ccccc3)cc2)c1,Potency,[1],inactive
C=CS(=O)(=O)NC1CCN(C(=O)CNc2cc(I)c(Cl)cc2OC)CC1,Potency,[1],14.6 µM (active)
CC(=O)O[C@H]1[C@H](O)C[C@@]2(C)C(CC[C@]3(C)C2CC=C2C4CC(C)(C)CC[C@]4(C(=O)O)CC[C@]23C)C1(C)C (some centres not stated),Potency,[1],inactive
CCOC(=O)COc1ccc2c(C)c(CCN(CC)CC)c(=O)oc2c1,Potency,[1],inactive
Cc1c(N)nc(C(CC(N)=O)NCC(N)C(N)=O)nc1C(=O)NC(C(=O)NC(C)C(O)C(C)C(=O)NC(C(=O)NCCc1nc(-c2nc(C(=O)NCCCN[C@@H](C)c3ccccc3)cs2)cs1)C(C)O)C(O[C@@H]1O[C@@H](CO)[C@@H](O)[C@H](O)[C@@H]1O[C@H]1O[C@H](CO)[C@@H](O)[C@H](OC(N)=O)[C@@H]1O)c1cnc[nH]1 (some centres not stated),Potency,[1],inactive
CCCCc1ccc(NS(=O)(=O)c2ccc(F)cc2)cc1,Potency,[1],inactive
NCCCC[C@H](NC(=O)[C@@H]1CCCN1C(=O)[C@@H]1CSSC[C@H](N)C(=O)N[C@@H](Cc2ccccc2)C(=O)N[C@@H](Cc2ccccc2)C(=O)N[C@@H](CCC(N)=O)C(=O)N[C@@H](CC(N)=O)C(=O)N1)C(=O)NCC(N)=O,Potency,[1],inactive
O=C(O)c1cccc(-c2ccc(-c3cn(C(=O)N4CCCCC4Cc4ccccc4)nn3)cc2)c1 (configuration not stated),Potency,[1],inactive
same,Potency,Furin (Homo sapiens),55.5 µM (active)
same,Potency,[2],27.8 µM (active)
same,Potency,[3],31.2 µM (active)
Cc1noc(-c2ccc(-c3ccc(CC(=O)O)cc3)cc2)c1NC(=O)O[C@H](C)c1ccccc1Cl,Potency,[1],inactive
same,Potency,Furin (Homo sapiens),69.8 µM (active)
same,Potency,[2],44.1 µM (active)
same,Potency,[3],31.2 µM (active)
O=C[C@H](O)[C@@H](O)[C@H](O[C@H]1O[C@H](CO)[C@@H](O[C@H]2O[C@H](CO)[C@@H](O)[C@H](O)[C@H]2O)[C@H](O)[C@H]1O)[C@H](O)CO,Potency,[1],inactive
CCN(CC)c1ccc(N=Nc2ccc(S(=O)(=O)N(C)C)cc2)c(S(=O)(=O)NCC[n+]2ccccc2)c1,Potency,[1],inactive
O=C(Nc1ccc(/C=C/c2ccc(NC(=O)c3cc(S(=O)(=O)O)c4cccnc4c3O)cc2S(=O)(=O)O)c(S(=O)(=O)O)c1)c1cc(S(=O)(=O)O)c2cccnc2c1O,Potency,[1],inactive
same,Potency,Furin (Homo sapiens),46.9 µM (active)
O=C(NC1(c2ccccc2)CC1)c1c(CN2CCC(N3CCCCC3)CC2)c(-c2cccc(C(F)(F)F)c2)nc2cc(Br)ccc12,Potency,[1],23.1 µM (active)
CC#C[C@@H](CC(=O)O)c1ccc(OCc2ccc(CN3CCC4(C=Cc5ccccc54)CC3)s2)cc1,Potency,Furin (Homo sapiens),inactive
same,Potency,[2],35 µM (active)
same,Potency,[3],39.3 µM (active)
COc1ccc(-c2ccccc2)cc1NS(=O)(=O)c1cc(Cl)cc(Cl)c1O,Potency,[1],inactive
same,Potency,Furin (Homo sapiens),30.4 µM (active)
same,Potency,[2],7.64 µM (active)
C=C1C(=O)O[C@@H]2C[C@H](C)C3=CC(=O)[C@H](O)[C@@]3(C)C[C@H]12,Potency,[1],inactive
O=C(CCl)Nc1cccc(NC2=NS(=O)(=O)c3ccccc32)c1,Potency,[1],18.4 µM (active)
O=S(O)CO,Potency,[1],inactive
CN(C)CCOc1cc(NS(=O)(=O)c2c(Cl)cc(C(F)(F)F)cc2Cl)ccc1Cl,Potency,[1],inactive
NCCCC(=O)O,Potency,[1],inactive
same,outcome,[4],inactive
same,Potency,[5],inactive
same,outcome,[6],inactive
same,outcome,[7],inactive
C=C1CC2C3CCC4=CC(=O)C=C[C@]4(C)[C@@]3(F)[C@@H](O)C[C@]2(C)[C@@]1(O)C(=O)COC(C)=O (some centres not stated),Potency,[1],inactive
Cc1ccc(O)cc1Nc1ccnc(Nc2cccc(C(N)=O)c2)n1,Potency,[1],23.1 µM (active)
CCCCCc1ccc(/C=C/C(=O)Nc2cc(Cl)ccc2C(=O)O)cc1,Potency,[1],inactive
same,Potency,Furin (Homo sapiens),39.3 µM (active)
same,Potency,[2],8.79 µM (active)
same,Potency,[3],9.87 µM (active)
N#Cc1ccc(N2N=C3c4ccc(C(=O)O)cc4CC[C@@H]3[C@@H]2C2CCCC2)cc1Cl,Potency,Furin (Homo sapiens),inactive
same,Potency,[2],8.79 µM (active)
same,Potency,[3],15.6 µM (active)
O=C(O)c1ccc(S(=O)(=O)N(Cc2ccc(OC(F)(F)F)cc2)c2ncc(C(F)(F)F)cc2Cl)cc1,Potency,[1],inactive
same,Potency,[2],49.4 µM (active)
same,Potency,[3],44.1 µM (active)
